The structures appear in SMILES notation. This is part of a sample that, as a whole, favours compounds with a hit. Of some 83,000 tested, about 20% had one in any assay.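 Cells were grown in 96-well plates and exposed to the test compound at a single concentration for 48 hours; results are reported as percent growth, with values below 10 considered active.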 Values without a mark were called inactive. Activity calls are given as the source filed them.

The source of these data is PubChem BioAssay (NCI).

Among the test systems are SR leukemia; RPMI-8226 leukemia; OVCAR-8 ovarian; OVCAR-5 ovarian; OVCAR-4 ovarian; SK-OV-3 ovarian; IGROV1 ovarian; OVCAR-3 ovarian; HS 578T breast; NCI/ADR-RES ovarian.
Assay in all cases: NCI-60 one-dose screen, 48 h (100 = growth as untreated, 0 = no growth, -100 = all killed)
Common to all, as to settings: 10 µM unless noted

Regarding `C/C(Cc1ccc(Cl)cc1)=C(/c1ccc(Cl)cc1)c1ccc(OCCN2CCCC2)cc1`, the growth with SR leukemia was 9.32% (active); in the test on RPMI-8226 leukemia, 48.3%; in the test with OVCAR-8 ovarian it was 83.8%; in the test on OVCAR-5 ovarian, 86%; in the test with OVCAR-4 ovarian it was 78.4%; in the test on SK-OV-3 ovarian, 99%. In addition, the growth with IGROV1 ovarian was 71.8%; in the test on OVCAR-3 ovarian, 70.5%; with HS 578T breast it was 79.1%; with NCI/ADR-RES ovarian, 84.4%.

As for `CN1CCN(c2ccc3nc(-c4[nH]ncc4Nc4ncnc5c4OCCCN5)[nH]c3c2)CC1`, the growth was 3.46% (active) with SR leukemia; -36.3% (active) with RPMI-8226 leukemia; 0.0729% (active) in the test with OVCAR-8 ovarian; -61.4% (active) in the test with OVCAR-5 ovarian; -35.2% (active) in the test on OVCAR-4 ovarian; -21.5% (active) with SK-OV-3 ovarian. The growth is -21.4% (active) in the test with IGROV1 ovarian, -32.2% (active) in the test with OVCAR-3 ovarian, -5.79% (active) in the test with HS 578T breast and -6.16% (active) in the test on NCI/ADR-RES ovarian.

Regarding `CC(=O)c1c(C)[nH]c(-c2nc3ccc(N4CCN(C)CC4)cc3[nH]2)c1-c1ccc(N(C)C)cc1`, the growth with SR leukemia was 33%; in the test on RPMI-8226 leukemia, 0.258% (active); with OVCAR-8 ovarian, 43.7%; with OVCAR-5 ovarian, 41.6%; with OVCAR-4 ovarian, 37.2%; with SK-OV-3 ovarian, 12.6%. The growth is 15.6% in the test on IGROV1 ovarian, 34.6% in the test on OVCAR-3 ovarian, 21.1% in the test on HS 578T breast and 34.2% with NCI/ADR-RES ovarian.

On to `COC(=O)c1cc(=O)nc(N/N=C/c2ccc(C)cc2)s1`, for which the growth is 94.8% with SR leukemia; 89.9% with RPMI-8226 leukemia; 105% in the test on OVCAR-8 ovarian; 101% with OVCAR-5 ovarian; 96.9% in the test on OVCAR-4 ovarian; 110% with SK-OV-3 ovarian. For the same compound, the growth in the test with IGROV1 ovarian is 105%; with OVCAR-3 ovarian, 120%; in the test on HS 578T breast, 110%; in the test on NCI/ADR-RES ovarian it was 106%.

For `C=CC(=O)N[C@H](Cc1ccc(-c2cc(Cl)cc(Cl)c2)cc1)[C@H](O)[C@@H](O)C(=O)O`, the growth is 81.6% in the test with SR leukemia; 82.7% with RPMI-8226 leukemia; 90.9% in the test on OVCAR-8 ovarian; 96% in the test on OVCAR-5 ovarian; 96.9% in the test on OVCAR-4 ovarian; 78.6% with SK-OV-3 ovarian. Further, the growth was 96.7% in the test with IGROV1 ovarian, 101% in the test on OVCAR-3 ovarian, 95.5% in the test with HS 578T breast and 101% in the test with NCI/ADR-RES ovarian.

For the compound `Cc1cc(Cl)nc(N(CCNc2ccnc3cc(Cl)ccc23)Cc2ccco2)n1`, the growth with SR leukemia was -3.12% (active); in the test on RPMI-8226 leukemia, -30.7% (active); in the test on OVCAR-8 ovarian, 45.3%; in the test on OVCAR-5 ovarian, 80.5%; with OVCAR-4 ovarian, 53.1%; in the test with SK-OV-3 ovarian, 123%. Besides, the growth in the test on IGROV1 ovarian is 38.3%; in the test with OVCAR-3 ovarian, -41.2% (active); in the test on HS 578T breast, 79.2%; in the test with NCI/ADR-RES ovarian, 44.5%.

`COc1cc2ncnc(Nc3ccc(OCc4cccc(F)c4)c(Cl)c3)c2cc1NC(=O)C1CCCC1`: the growth with SR leukemia was 91%; in the test with RPMI-8226 leukemia it was 89.9%; in the test on OVCAR-8 ovarian, 76.9%; in the test on OVCAR-5 ovarian, 88.9%; in the test on OVCAR-4 ovarian, 100%; in the test on SK-OV-3 ovarian it was 13%. Moreover, the growth in the test with IGROV1 ovarian was 52.2%; with OVCAR-3 ovarian, 77.9%; in the test on HS 578T breast, 91.8%; in the test with NCI/ADR-RES ovarian, 71.6%.

On to `Cc1[c-]onc1C.Cc1[c-]onc1C.[Ag].[Ag].[NH-]S(=O)(=O)c1ccc(N=Nc2cc(N=Nc3ccc(S([NH-])(=O)=O)cc3)c3c(NC(=O)C(Cl)Cl)cccc3c2OC(=O)C(Cl)Cl)cc1`, for which the growth is 81.4% in the test on SR leukemia; 80.4% with RPMI-8226 leukemia; 69.1% in the test with OVCAR-8 ovarian; 125% in the test with OVCAR-5 ovarian; 93.9% in the test with OVCAR-4 ovarian; 111% in the test with SK-OV-3 ovarian. Also, the growth in the test on IGROV1 ovarian is 73%; in the test with OVCAR-3 ovarian, 59.7%; in the test on HS 578T breast, 85.2%; with NCI/ADR-RES ovarian, 96.9%.

As to `CC(=O)c1c(C)[nH]c(-c2nc3ccc(N4CCN(C)CC4)cc3[nH]2)c1-c1ccc(OCC2CCOCC2)cc1`, the growth in the test on SR leukemia is 28.1%; in the test on RPMI-8226 leukemia it was -2.05% (active); in the test on OVCAR-8 ovarian, 38%; with OVCAR-5 ovarian it was 43.8%; in the test on OVCAR-4 ovarian, 35.7%; with SK-OV-3 ovarian, 13.5%. Also, the growth is 16.2% in the test with IGROV1 ovarian, 30.7% in the test with OVCAR-3 ovarian, 19.5% in the test with HS 578T breast and 31.7% in the test on NCI/ADR-RES ovarian.

For the compound `O=S(=O)(NCCNc1cc(-c2cn(-c3ccccc3)nc2-c2cccc(O)c2)ccn1)c1ccc(F)cc1`, the growth is -5.97% (active) in the test with SR leukemia; 9.5% (active) with RPMI-8226 leukemia; 23.7% in the test on OVCAR-8 ovarian; 62.9% with OVCAR-5 ovarian; 41.3% in the test with OVCAR-4 ovarian; 46.4% with SK-OV-3 ovarian. Also, the growth with IGROV1 ovarian is 46.2%; with OVCAR-3 ovarian, 35.8%; with HS 578T breast, 15.7%; with NCI/ADR-RES ovarian, 17.9%.

On to `COc1cnc2c(c1)C(=O)c1c-2n(CCCNC(C)C)c(=O)c2cc([N+](=O)[O-])ccc12`, for which the growth in the test on SR leukemia is -7.62% (active); in the test with RPMI-8226 leukemia, -25.1% (active); in the test with OVCAR-8 ovarian, -47.6% (active); in the test with OVCAR-5 ovarian it was -46.6% (active); in the test on OVCAR-4 ovarian it was -68.9% (active); in the test on SK-OV-3 ovarian, -66.8% (active). The growth was -56.4% (active) in the test on IGROV1 ovarian, -74.3% (active) in the test with OVCAR-3 ovarian, -31% (active) in the test with HS 578T breast and -39.9% (active) in the test on NCI/ADR-RES ovarian.

In the case of `COC(=O)[C@]12CC[C@@H](C)[C@H](C)[C@@H]1C1=CC[C@@H]3[C@@](C)(CC#N)C4=C(C[C@@]3(C)[C@]1(C)CC2)OC[C@]4(C)C=O`, the growth is 2.49% (active) in the test with SR leukemia; 2.46% (active) in the test with RPMI-8226 leukemia; 5.29% (active) with OVCAR-8 ovarian; -48.3% (active) with OVCAR-5 ovarian; 10% in the test on OVCAR-4 ovarian; 0.91% (active) with SK-OV-3 ovarian. The growth with IGROV1 ovarian is 22.9%; in the test on OVCAR-3 ovarian it was -59.6% (active); in the test on HS 578T breast, -0.493% (active); in the test with NCI/ADR-RES ovarian, -11.3% (active).

Turning to `N=C(N)N=Nc1ccc(O)cc1`, the growth is 35.6% [100 µM] in the test on SR leukemia; 65.7% [100 µM] in the test on RPMI-8226 leukemia; 36.7% [100 µM] with OVCAR-8 ovarian; 116% [100 µM] in the test with OVCAR-5 ovarian; 68.9% [100 µM] in the test on OVCAR-4 ovarian; 106% [100 µM] in the test with SK-OV-3 ovarian. Further, the growth with IGROV1 ovarian was 85% [100 µM]; with OVCAR-3 ovarian, 68.3% [100 µM]; with HS 578T breast it was 60% [100 µM]; in the test with NCI/ADR-RES ovarian, 36.8% [100 µM].
